Test results reported in PubChem BioAssay (NCATS).
Results filed as inconclusive are left out. The source made the active and inactive calls. Calls follow the shape of the dose curve; as a rule, active = well fitted curve in the direction sought with a large enough effect; inconclusive = small, poorly fitted or top-dose-only effect, or another doubt; inactive = no such curve, though single readings can be large; an effect the other way counts as inactive or inconclusive.

Assays:
[1] = tested on: KB-3-1; test: Cytotoxic Profiling of Annotated Libraries Using Quantitative High-Throughput Screening (AID 1296008); settings: Five cell lines viability, CellTiter-Glo ATP luminescence, 48-72 h; max response: hits give low values; also: nearly all actives have a fitted effect of over 60% in size; as to max response: % is scaled to controls: 0 for no effect and ±100 for the full control effect
Procedure, shortened: (§1)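 Compounds were pin-transferred onto cells and incubated 48 or 72 hr at 37 degree Celsius, 95% humidity. CellTiter-Glo was added, plates sat 10 min at room temperature, then ATP-coupled luminescence was imaged as the viability read-out.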

[2] = tested on: NIH3T3; test: as above; settings: Five cell lines viability, CellTiter-Glo ATP luminescence, 48-72 h; max response: hits give low values
Procedure, shortened: as §1

[3] = tested on: HACAT; test: qHTS assay to identify novel small-molecules to repurpose for Merkel cell carcinoma treatment (AID 1296009); settings: MCC and control cell lines, CellTiter-Glo viability, 72 h; at 44.8 µM (top of the series) unless noted; also: nearly all actives have a fitted effect of over 60% in size
Procedure, shortened: (§2)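 qHTS format: cells treated with library compounds in DMSO across 8 (NPC) or 11 (MIPE) concentrations. Readout after 72 hr at 37 degree celsius was CellTiter-Glo luminescence.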

[4] = tested on: HEK293T; test: as above; settings: MCC and control cell lines, CellTiter-Glo viability, 72 h; series mostly up to 44.8 µM
Procedure, shortened: as §2

[5] = tested on: C33A; test: Primary qHTS to identify gynecologic anti-cancer compounds using libraries of approved drugs and bioactive compounds (AID 1345084); settings: Gynecologic cancer cell panel viability, ATPlite luminescence, 48 h; series mostly up to 57.5 µM; also: % is scaled to controls: 0 for no effect and ±100 for the full control effect; nearly all actives have a fitted effect of over 55% in size
Procedure, shortened: (§3)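 Cells, 1,000 per well, plated 16 h, then exposed 48 h at 37 C to compounds. Viability by ATPlite luminescence after 15 min at room temperature.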

[6] = tested on: CAOV3; test: as above; settings: Gynecologic cancer cell panel viability, ATPlite luminescence, 48 h; series mostly up to 57.5 µM
Procedure, shortened: as §3

[7] = tested on: CASKI; test: as above; settings: Gynecologic cancer cell panel viability, ATPlite luminescence, 48 h; series mostly up to 57.5 µM
Procedure, shortened: as §3

[8] = tested on: Es-2; test: as above; settings: Gynecologic cancer cell panel viability, ATPlite luminescence, 48 h; series mostly up to 57.5 µM
Procedure, shortened: as §3

[9] = tested on: HeLa; test: as above; settings: Gynecologic cancer cell panel viability, ATPlite luminescence, 48 h; series mostly up to 57.5 µM
Procedure, shortened: as §3

[10] = tested on: Hek293T; test: as above; settings: Gynecologic cancer cell panel viability, ATPlite luminescence, 48 h, control line for the selectivity index; series mostly up to 57.5 µM
Procedure, shortened: as §3

[11] = tested on: JEG-3; test: as above; settings: Gynecologic cancer cell panel viability, ATPlite luminescence, 48 h; series mostly up to 57.5 µM
Procedure, shortened: as §3

[12] = tested on: OV90; test: as above; settings: Gynecologic cancer cell panel viability, ATPlite luminescence, 48 h; series mostly up to 57.5 µM
Procedure, shortened: as §3

[13] = tested on: PA-1; test: as above; settings: Gynecologic cancer cell panel viability, ATPlite luminescence, 48 h; series mostly up to 57.5 µM
Procedure, shortened: as §3

[14] = tested on: NIH3T3; test: qHTS assay to identify novel small-molecules to repurpose for Merkel cell carcinoma treatment (AID 1296009); settings: MCC and control cell lines, CellTiter-Glo viability, 72 h; at 44.8 µM (top of the series) unless noted; also: nearly all actives have a fitted effect of over 60% in size
Procedure, shortened: as §2

COc1cc(C2Oc3c(OC)cc(CCCO[C@@H]4O[C@H](CO)[C@@H](O)[C@H](O)[C@H]4O)cc3C2CO)ccc1O (some centres undefined)
inactive: max response [1] 1.37% | max response [2] 3.22% | outcome [3] inactive [at 17.4 µM] | Potency [4] | Potency [5] | Potency [6] | Potency [7] | Potency [8] | Potency [9] | Potency [10] | Potency [11] | Potency [12] | Potency [13]

C[C@@H]1O[C@@H](OC[C@H]2O[C@@H](OCCc3ccccc3)[C@H](O)[C@@H](O)[C@@H]2O)[C@H](O)[C@H](O)[C@H]1O
inactive: outcome [1] | max response [2] 4.11% | outcome [3] inactive [at 17.4 µM] | Potency [4] | Potency [5] | Potency [6] | Potency [7] | Potency [8] | Potency [9] | Potency [10] | Potency [11] | Potency [12]

O=C(/C=C/c1c(C(=O)O)[nH]c2cc(Cl)cc(Cl)c12)Nc1ccccc1
inactive: outcome [1] | outcome [2] | outcome [3] | Potency [4] | outcome [14] | Potency [5] | Potency [7] | Potency [8] | Potency [9] | Potency [10] | Potency [11] | Potency [12] | Potency [13]

C[C@@H]1O[C@@H](O[C@@H]2[C@@H](O)[C@H](O[C@@H]3[C@@H](O)[C@@H](O)[C@H](O[C@H]4[C@H](OC(=O)[C@]56CCC(C)(C)C[C@H]5C5=CCC7[C@@]8(C)C[C@H](O)[C@H](O[C@@H]9O[C@@H](C)[C@H](O)[C@@H](O)[C@H]9O)[C@@](C)(CO)C8CC[C@@]7(C)[C@]5(C)C[C@H]6O)O[C@H](C)[C@H](O)[C@@H]4O)O[C@H]3C)OC[C@H]2O)[C@H](O)[C@H](O)[C@H]1O (some centres undefined)
inactive: outcome [1] | outcome [2] | outcome [3] inactive [at 9.27 µM] | outcome [4] inactive [at 9.27 µM] | outcome [14] inactive [at 9.27 µM] | activity change, negative = cytotoxicity [5] 1.27% [at 6.55 µM] | activity change, negative = cytotoxicity [7] 0.934% [at 6.55 µM] | activity change, negative = cytotoxicity [8] -4.41% [at 6.55 µM] | activity change, negative = cytotoxicity [9] 3.33% [at 6.55 µM] | activity change, negative = cytotoxicity [10] 5.23% [at 6.55 µM] | activity change, negative = cytotoxicity [11] 1.34% [at 6.55 µM] | activity change, negative = cytotoxicity [12] 4.8% [at 6.55 µM] | activity change, negative = cytotoxicity [13] 7.81% [at 6.55 µM]

CC(=O)O[C@H]1[C@H](C)[C@@H](O)[C@H]2[C@@H]1C=C(C(=O)O)[C@H]1C[C@@H]3[C@H]([C@H]21)[C@H]1C(=O)O[C@@H]2CC[C@@]3(C)O[C@]1(O)[C@@H]2C
inactive: max response [1] 7.8% | outcome [2] | outcome [3] inactive [at 17.4 µM] | Potency [4] | outcome [14] inactive [at 17.4 µM] | Potency [5] | Potency [7] | Potency [8] | Potency [9] | Potency [10] | Potency [11] | Potency [12] | Potency [13]

CC[C@@H](c1ccc(F)c(F)c1)n1c(C(=O)OC)c(-c2ccno2)[nH]c1=S
inactive: max response [1] 5.04% | outcome [2] | outcome [3] | Potency [4] | outcome [14] | Potency [5] | Potency [6] | Potency [9] | Potency [10] | Potency [11] | Potency [12] | Potency [13]

CCc1c(CC(N)=O)c2cc(OCCCP(=O)(O)O)ccc2n1Cc1ccccc1
inactive: outcome [1] | max response [2] -4.64% | outcome [3] | Potency [4] | Potency [5] | Potency [6] | Potency [7] | Potency [8] | Potency [9] | Potency [10] | Potency [11] | Potency [12] | Potency [13]

Cc1cc(C)cc(NC(=O)Cc2ccc(OC(C)(C)C(=O)O)cc2)c1
inactive: outcome [1] | max response [2] -1.99% | outcome [3] | Potency [4] | Potency [5] | Potency [6] | Potency [7] | Potency [8] | Potency [9] | Potency [10] | Potency [11] | Potency [12] | Potency [13]

CC1(CCC(=O)O)C(=O)C=CC23CC4CC(OC4(C)C2O)C13 (centres undefined)
inactive: max response [1] 2.02% | outcome [2] | outcome [3] | Potency [4] | outcome [14] | Potency [5] | Potency [7] | Potency [8] | Potency [9] | Potency [10] | Potency [11] | Potency [12] | Potency [13]

C/C=C/C1=CC2=C(CO1)C(=O)[C@](C)(O)[C@H](OC(=O)c1c(O)cc(OC)c(O)c1C)C2
inactive: outcome [1] | outcome [2] | outcome [3] inactive [at 17.4 µM] | Potency [4] | outcome [14] inactive [at 17.4 µM] | Potency [5] | Potency [6] | Potency [7] | Potency [8] | Potency [9] | Potency [10] | Potency [11] | Potency [12] | Potency [13]

CC(=O)OC(CSC1CCC(=O)OC(C)CCC(=O)C1)C(=O)O (centres undefined)
inactive: outcome [1] | outcome [2] | outcome [3] | Potency [4] | outcome [14] | Potency [5] | Potency [6] | Potency [7] | Potency [8] | Potency [9] | Potency [10] | Potency [11] | Potency [12] | Potency [13]

O=C(O[C@@H]1O[C@H](CO)[C@@H](O)[C@H](O)[C@H]1O)c1c(O)cc(O)cc1/C=C/c1ccccc1
inactive: outcome [1] | max response [2] 3.61% | outcome [3] inactive [at 17.4 µM] | Potency [4] | Potency [5] | Potency [6] | Potency [7] | Potency [8] | Potency [9] | Potency [10] | Potency [11] | Potency [12] | Potency [13]

CC(C)C1=CCC(C)(O)C(OC2OC(CO)C(O)C(O)C2O)C1 (centres undefined)
inactive: outcome [1] | outcome [2] | outcome [3] | Potency [4] | Potency [5] | Potency [6] | Potency [7] | Potency [8] | Potency [9] | Potency [10] | Potency [11] | Potency [12] | Potency [13]
